TDP1 cell CPT: qHTS for Inhibitors of human tyrosyl-DNA phosphodiesterase 1 (TDP1): qHTS in cells in presence of CPT | 420,000 tested, 12% active | Potency, µM (titrated, usually from 46.2 µM), for inactives: top-dose activity change, negative = growth inhibition, actives largely listed as inhibitors | chicken DT40 Tdp1-/-;hTDP1 cells + 20 nM CPT, ATP luminescence, 48 h | AID 686979, 2013; note: potency is the fitted concentration of half-maximal effect; nearly all actives have a fitted effect of over 55% in size
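Cell growth measured by CellTiter-Glo luminescence after a minimum 48 h, 37 C compound exposure with 20 nM CPT in Tdp1-knockout DT40 cells stably expressing hTDP1, seeded 400/well; qHTS titration format.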
HT1080 IDH1KD tx: qHTS for induction of synthetic lethality in tumor cells producing 2HG: qHTS for the HT-1080-IDH1KD cell line; HT-1080 IDH1 knockdown viability, ATP luminescence, 48 h; Potency, µM (top dose mostly 46.1 µM), for inactives: top-dose activity, negative = toxicity, actives largely listed as cytotoxic; 360,000 tested, 2% active;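 note: potency is the fitted concentration of half-maximal effect; 0% = DMSO wells and -100% = cell-free medium wells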
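Viability of IDH1-knockdown HT-1080 fibrosarcoma cells was assessed by CellTiter-Glo after 48 h at 37 °C with titrated compound; concentration-effect curves were classified by fit quality and response size.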
IL1B secr inh: qHTS for Inhibitors of Inflammasome Signaling: IL-1-beta AlphaLISA Primary Screen | THP-1 LPS/ATP IL-1B secretion, AlphaLISA, 16 h; active compounds read low | activity change, % at 57.5 µM | 360,000 tested, 4.7% active | AID 743279, 2014; in the data active = activity change below about -50%; inconclusive = mostly about -30% to -49%
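Secreted IL-1B measured by AlphaLISA bead assay after 16 h compound exposure of THP-1 cells; compounds (final up to 57.5 uM) added 1 h before LPS (250 ng/mL) and ATP (1.25 mM) stimulation; lower signal means less secretion.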
ALOX12 inh: Primary qHTS assay for inhibitors of human arachidonate 12S-lipoxygenase (ALOX12): Round 2; purified 12hLO, xylenol orange hydroperoxide absorbance; Potency, µM (top dose mostly 108 µM), without a hit: top-dose activity change, negative = inhibition, hits mostly inhibitors; 580,000 tested, 1.1% active; AID 1671190, 2021; note: potency is the fitted concentration of half-maximal effect
Target sequence (P18054 whole entry, looked up): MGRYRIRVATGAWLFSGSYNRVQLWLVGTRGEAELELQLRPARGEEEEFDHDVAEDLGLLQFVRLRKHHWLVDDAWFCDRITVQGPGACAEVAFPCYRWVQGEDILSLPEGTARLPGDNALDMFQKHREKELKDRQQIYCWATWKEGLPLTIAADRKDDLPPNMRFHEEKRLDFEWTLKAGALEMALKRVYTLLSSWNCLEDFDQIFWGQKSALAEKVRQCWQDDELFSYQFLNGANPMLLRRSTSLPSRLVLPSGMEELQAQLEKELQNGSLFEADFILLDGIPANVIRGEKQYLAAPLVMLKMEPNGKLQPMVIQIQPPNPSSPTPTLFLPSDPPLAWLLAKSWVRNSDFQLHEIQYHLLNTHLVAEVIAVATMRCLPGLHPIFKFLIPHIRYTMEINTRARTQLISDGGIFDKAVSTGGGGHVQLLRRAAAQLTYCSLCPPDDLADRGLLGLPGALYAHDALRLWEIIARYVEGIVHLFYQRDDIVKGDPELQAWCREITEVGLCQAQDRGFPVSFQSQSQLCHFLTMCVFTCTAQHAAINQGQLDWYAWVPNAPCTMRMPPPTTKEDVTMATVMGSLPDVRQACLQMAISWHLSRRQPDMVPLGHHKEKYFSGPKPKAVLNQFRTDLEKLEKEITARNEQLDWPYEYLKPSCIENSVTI
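Purified human 12hLO at 150 nM in 25 mM Hepes, 0.01% Triton X-100, pH 7.0, preincubated 15 min at room temperature with compound. Reaction started with 40 uM arachidonic acid, 30 min at room temperature. Hydroperoxide measured by Fe-xylenol orange, 573/405 nm absorbance ratio.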
TDP1 cell noCPT: qHTS for Inhibitors of human tyrosyl-DNA phosphodiesterase 1 (TDP1): qHTS in cells in absence of CPT; DT40 Tdp1-/- hTDP1 cells, no CPT, ATP luminescence, 48 h; Potency, µM (titrated, usually from 46.2 µM), without a hit: top-dose activity change, negative = growth inhibition, actives largely listed as inhibitors; 420,000 tested, 15% active; AID 686978, 2013; note: potency is the fitted concentration of half-maximal effect; nearly all actives have a fitted effect of over 55% in size
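Seeded 400 DT40-hTDP1 cells/well (vehicle DMSO, no 20 nM CPT); pinned compounds; ≥48 hr at 37 °C; CellTiter-Glo luminescence as viability measure.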
HT1080-NT tox: qHTS for induction of synthetic lethality in tumor cells producing 2HG: qHTS for the HT-1080-NT fibrosarcoma cell line | 360,000 tested, 1.6% active | HT-1080-NT fibrosarcoma viability, CellTiter-Glo ATP luminescence, 48 h | Potency, µM (top dose mostly 46.1 µM), for the others: at the highest dose activity, negative = less viability, most hits filed as cytotoxic;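 note: NT is the 2HG producing partner of a matched IDH1 knockdown line; potency is the fitted concentration of half-maximal effect; 0% = DMSO-treated cells and -100% = media-only wells without cells; nearly all actives have a fitted effect of over 55% in size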
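HT-1080-NT; 750 cells/well; 5% FBS RPMI; 48 h compound, 37 degrees C; CellTiter-Glo luminescence; curve fitting and curve-class assignment.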
An asterisk follows results filed as active; [ ] = remark or other dose. Many of the other results were omitted from the sample, so hits are more common in it than they were. Unless noted, calls come from the whole dose curve; as a rule, active = well fitted curve in the direction sought with a large enough effect; inconclusive = small, poorly fitted or top-dose-only effect, or another doubt; inactive = no such curve, though single readings can be large; an effect the other way counts as inactive or inconclusive. Unless noted, % is set by controls: 0 for no effect and ±100 for the full control effect.

`O=C(c1cc(-c2ccncc2)nc2ccc(Br)cc12)N1CCN(c2ccccn2)CC1` gave TDP1 cell CPT inconclusive, HT1080 IDH1KD tx 1%[9.24 µM], IL1B secr inh -1, ALOX12 inh 0%, TDP1 cell noCPT 12µM* and HT1080-NT tox -3%.
For Cc1ccc(C(=O)N2c3ccccc3N=C(c3ccccc3)C2C(=O)NC(C)C)cc1 (stereo unspecified) the results were TDP1 cell CPT -25%, HT1080 IDH1KD tx -28%, IL1B secr inh -1, ALOX12 inh inconclusive, TDP1 cell noCPT inconclusive and HT1080-NT tox inconclusive.
For Cc1ccc(NS(=O)(=O)c2ccc(-c3csc(C)n3)s2)c(C)c1 the results were TDP1 cell CPT inconclusive, HT1080 IDH1KD tx inconclusive, IL1B secr inh 3, ALOX12 inh 0%, TDP1 cell noCPT 16µM* and HT1080-NT tox inconclusive.
CCCCN(C)C(=O)c1sc(=O)n(Cc2ccccc2C#N)c1C was read as TDP1 cell CPT 13µM*, HT1080 IDH1KD tx 2%, IL1B secr inh -7, ALOX12 inh -4%, TDP1 cell noCPT inconclusive and HT1080-NT tox 10%.
`COc1ccc(/C=N/NC(=O)c2ccco2)cc1Cn1nc(C)c([N+](=O)[O-])c1C` gave TDP1 cell CPT inconclusive, HT1080 IDH1KD tx -5%, IL1B secr inh 20, ALOX12 inh -7%, TDP1 cell noCPT 18µM* and HT1080-NT tox -5%.
CC(/C=N/c1ccccn1)=N\c1ccccn1 was read as ALOX12 inh 2%.
For CCN(CC)C(=O)COC(=O)c1ccccc1-c1ncc(-c2ccc(F)cc2)o1 the results were ALOX12 inh 30%.
COc1ccccc1C(=O)Nc1ccc2oc(-c3ccc4ccccc4c3)nc2c1 was read as ALOX12 inh -2%.
`CC(C)c1ccc(NC(=O)C2CCN(S(=O)(=O)c3ccc4c(c3)NC(=O)CO4)CC2)cc1` gave TDP1 cell CPT inconclusive, HT1080 IDH1KD tx -16%, IL1B secr inh -6, ALOX12 inh 0%, TDP1 cell noCPT 23µM* and HT1080-NT tox -18%.
O=C(c1cccnc1OC1CCN(C(=O)C2CC2)C1)N1CCCCC1 (stereo unspecified) was read as ALOX12 inh 18%.
Screening CC(C)CCNC(=O)N1CCC(N2CC3CC(C2)[C@H]2CCCC(=O)N2C3)CC1 (stereo partly specified) returned ALOX12 inh 23%.
Screening COC(=O)c1c(NC(=O)c2ccccc2N(C)S(=O)(=O)c2ccccc2)sc2c1CCCC2 returned TDP1 cell CPT 16µM*, HT1080 IDH1KD tx inconclusive, IL1B secr inh 20, ALOX12 inh 1%, TDP1 cell noCPT 15µM* and HT1080-NT tox inconclusive.
For CCCC(=O)N1Cc2ccccc2CC2(CCN(Cc3ccc(O)cc3)C2)C1 (stereo unspecified) the results were ALOX12 inh 2%[6.33 µM].
CCOc1ccc(CCNC(=O)c2ccc(CS(=O)(=O)Cc3ccccc3Cl)o2)cc1OCC was read as TDP1 cell CPT 16µM*, ALOX12 inh -30% and TDP1 cell noCPT 23µM*.
O=C(NCc1nnc2cc(-c3nc(C4CC4)no3)ccn12)C1CCCCC1 was read as ALOX12 inh -1%.
For CC(=O)Nc1ccc(C(=O)COc2ccc(C(C)=O)cc2)cc1 the results were ALOX12 inh -26%.
Screening COc1cccc(/C=N/NC(=O)C(=O)N2CCCC2)c1O returned TDP1 cell CPT inconclusive, HT1080 IDH1KD tx -19%, IL1B secr inh 117, ALOX12 inh 1%, TDP1 cell noCPT 16µM* and HT1080-NT tox inconclusive.
For C#CCN1C=CC(=O)[C@@H](OC(=O)Nc2ccc(C)cc2)[C@H]1c1ccccc1Br the results were TDP1 cell CPT inconclusive, HT1080 IDH1KD tx 0%, IL1B secr inh 20, ALOX12 inh -9%, TDP1 cell noCPT inconclusive and HT1080-NT tox -2%.
Cc1cccc2sc(NC(=O)CCn3cccc3)nc12 was read as TDP1 cell CPT 5%, HT1080 IDH1KD tx -19%, IL1B secr inh -52*, ALOX12 inh -7%, TDP1 cell noCPT -24% and HT1080-NT tox -10%.
Screening CN1CCCCCC(O)c2cc(C(=O)NCCc3c[nH]c4ccccc34)ccc21 (stereo unspecified) returned ALOX12 inh 14%.
`CC1CCc2nc3ccccc3c(C(=O)OCC(=O)N3CCc4ccccc43)c2C1` (stereo unspecified) gave TDP1 cell CPT 8.2µM*, HT1080 IDH1KD tx -3%, IL1B secr inh 23, ALOX12 inh -3%, TDP1 cell noCPT 5.8µM* and HT1080-NT tox -14%.
`Cc1cccc(N2C(=O)CC(Sc3nccc(C)n3)C2=O)c1` (stereo unspecified) gave TDP1 cell CPT inconclusive, HT1080 IDH1KD tx 9%, IL1B secr inh 24, ALOX12 inh 14%, TDP1 cell noCPT -21% and HT1080-NT tox 17%.
For Cc1ccc(CN2CCCN(c3ccc(C(=O)N4CCOCC4)cc3)C2=O)cc1 the results were ALOX12 inh -5%.
Screening COCCN(CCOC)C(=O)c1cccc(C#N)c1 returned ALOX12 inh 5%.
COCCn1c(C)cnc1CC1CCN(S(=O)(=O)c2cccc(OC)c2)C1 (stereo unspecified) was read as ALOX12 inh -6%.
For Cc1cc(C)n(-c2nc(N(C)C)nc(N(C)C)n2)n1 the results were TDP1 cell CPT inconclusive, HT1080 IDH1KD tx 6.3µM*, IL1B secr inh 4, ALOX12 inh 3%, TDP1 cell noCPT 15µM* and HT1080-NT tox 7.1µM*.
For COc1ccc(CNC(=O)Cn2c(=O)nc3n2C(=O)N(c2ccccc2)C3)cc1 the results were ALOX12 inh 45%.
